# SW480 rerep: inducers of DNA re-replication in SW480 colon cancer cells; SW480 DNA re-replication, Hoechst DNA content imaging, 48 h; Potency, µM (highest dose often 46.1 µM), for inactives: top-dose re-replication activation, most hits filed as activators; 1.8% of 340,000 active; AID 624297; further: % of control where 0% means no effect; nearly all actives have a fitted effect of over 55% in size
#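 Readout is total intensity of Hoechst-stained nuclei, excited at 405 nm and collected at 500-530 nm. Compound treatment lasted 48 hr at 37 C in 5% CO2 before staining.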
# KB-3-1 tox: kills parental KB-3-1 adenocarcinoma cells; 1.4% of 400,000 active; KB-3-1 viability, CellTiter-Glo ATP luminescence, 72 h; Potency, µM (doses to about 46.1 µM), actives largely listed as cytotoxic; further: on the % scale 0 is the no-effect control and ±100 the full control effect; nearly all actives have a fitted effect of over 60% in size
#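 Parental KB-3-1 adenocarcinoma cells in phenol-red-free DMEM with 10% FBS were pin-treated with compounds at several concentrations, incubated 72 h at 37 °C, and viability read by CellTiter-Glo luminescence; concentration-effect curves were fitted after normalization.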
# MCF10A rereplic: DNA re-replication induction in MCF 10a cells | MCF 10A DNA re-replication, Hoechst nuclear intensity, 48 h | Potency, µM (titrated, usually from 46.1 µM), for the others: at the top dose activity, positive = re-replication, hits mostly activators | 2.9% of 350,000 active | AID 624296; further: % of control where 0% means no effect; nearly all actives have a fitted effect of over 50% in size
# KB-V1 MDR tox: KB-V1 MDR subline cytotoxicity; KB-V1 MDR cells viability, CellTiter-Glo, 72 h; Potency, µM (highest dose often 46.1 µM), usual class: cytotoxic; 3.4% of 400,000 active; further: on the % scale 0 is the no-effect control and ±100 the full control effect; nearly all actives have a fitted effect of over 60% in size
#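 KB-V1, DMEM (no phenol red) + 10% FBS; cpd pin-transferred, titration series; 72 h, 37 degrees C; CellTiter-Glo, luminescence. Data normalized, curve-fit.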
# HT1080 IDH1KD tx: HT-1080 IDH1 knockdown cell toxicity (counter line); HT-1080 IDH1 knockdown viability, ATP luminescence, 48 h; Potency, µM (highest dose often 46.1 µM), without a hit: top-dose activity, negative = toxicity, most hits filed as cytotoxic; 2% of 360,000 active;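 further: 0% = DMSO wells and -100% = cell-free medium wells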
#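 After a 2 h attachment period, IDH1KD HT-1080 cells took pin-transferred compound for 48 h at 37 °C; ATP-based luminescence after 10 min room-temperature reagent incubation reported viability.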
# HT1080NT lethal: kills 2HG-producing HT-1080-NT fibrosarcoma cells. HT-1080-NT fibrosarcoma viability, CellTiter-Glo ATP luminescence, 48 h. Potency, µM (doses to about 46.1 µM), inactives show at the top dose activity, negative = less viability, actives largely listed as cytotoxic. 1.6% of 360,000 active. AID 686970;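 further: NT is the 2HG producing partner of a matched IDH1 knockdown line; 0% = DMSO-treated cells and -100% = media-only wells without cells; nearly all actives have a fitted effect of over 55% in size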
#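 750 cells/well, RPMI + 5% FBS; 2 h settle, compound pin-transfer, 48 h at 37 degrees C. CellTiter-Glo 10 min RT, luminescence. Normalized to DMSO and media-only wells.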
# Numbers without * were called inactive; i = inactive; ? = inconclusive; . = not tested or not shown; [ ] = dose if it differs, or a comment. Shown are actives, neighbours in structure and some others; about 8% of the full set was active somewhere. The call rests on the fitted dose curve; in most records, active means well fitted curve in the direction sought with a large enough effect; inconclusive means small, poorly fitted or top-dose-only effect, or another doubt; inactive means no such curve, though single readings can be large; an effect the other way counts as inactive or inconclusive. Potency means the concentration at half of the fitted maximal effect.
SMILES,SW480 rerep,KB-3-1 tox,MCF10A rereplic,KB-V1 MDR tox,HT1080 IDH1KD tx,HT1080NT lethal
CCCNC(=O)C1CC(=O)N(c2ccc(OCc3ccc(F)cc3)cc2)C1 (stereo not given),-67%,i,0.65µM*,i,-19%,-4%
C#CCOCCOCCOCCNc1nc(N2CCN(C(=O)CCCCCCCCCCNC(=O)[C@@H](CCSC)n3cc(CCO)nn3)CC2)nc(N2CCN(C(=O)CCCCCCCCCCNC(=O)[C@@H]([C@H](C)O)n3cc(C)nn3)CC2)n1,-2%,i,16µM*,i,-13%,-6%
COc1ccc(NS(=O)(=O)c2ccc(OC)c(NC(=O)CCC3CCCCC3)c2)cc1,-57%,i,15%,12µM*,10%,-1%
Cc1ccc(NC(=O)c2sc3nc(C)nc(N4CCN(c5ccccn5)CC4)c3c2C)c(C)c1,11%,i,?,i,-9%,-4%
CCCc1cc2c(=O)c(-c3ccc4c(c3)OCCO4)coc2cc1OS(C)(=O)=O,-1%,?,?,10µM*,-8%,-3%
Fc1cccc(-c2nnn3c2nc(NC2CCCCC2)c2ccccc23)c1,.,i,.,i,.,.
Cc1ccc(C2C=C(c3ccc(Cl)cc3)Nc3nc(NC(=O)c4ccco4)nn32)cc1 (stereo not given),.,i,.,?,.,.
COc1ccc2[nH]cc(CCN3C(=O)CCC3=O)c2c1,2%,i,-3%,?,20%,17%
Cc1cc2nc(SCC(=O)Nc3ccccc3C(=O)O)[nH]c2cc1C,-3%,i,5%[9.22 µM],i,3%,0%
COc1cc(C(=O)NC(=S)Nc2ccc([N+](=O)[O-])cc2)cc(OC)c1OC,1%,i,?,i,-9%,-5%
COc1ccc(-c2[nH]ncc2N=Nc2ccccc2)cc1,?,?,9%,?,16µM*,16µM*
Fc1ccccc1-c1nc(N2CCCCC2)c2ccccc2n1,1%,?,15%,13µM*,-2%,10%
COc1cc(NC(=O)CSc2nc3ccccc3n2-c2ccccc2)c(C)cc1[N+](=O)[O-],-5%,i,?,8.2µM*,-5%,0%
CCOC(=O)C1CCN(c2c(C(=O)c3ccc(C)cc3)cnc3ccc(F)cc23)CC1,.,i,.,i,.,.
CN(C)c1ccc(N=Cc2ccncc2)cc1,.,i,.,i,.,.
CC(=O)Nc1nc2ccccc2n1Cc1ccccc1Cl,4%,?,?,?,?,18µM*
CCOC(=O)c1c(-c2ccc(C)o2)csc1NC(=O)CN1CCCCC1,1%,i,23µM*,?,?,?
CCC1CCCCN1CCCNC(=O)c1cc2c(Cl)nc3ccc(C)cc3c2s1 (stereo not given),.,i,.,i,.,.
CCc1cc(-c2cnnn2Cc2ccccc2)ccc1-c1cn(CC(C)C)nn1,.,?,.,10µM*,?,?
CCOc1c(Br)cc(C(N)=O)cc1OCc1ccccc1,-1%,i,15%,i,-12%,-19%
COc1ccc(-c2nc(CN3CCC(C(=O)N4CCOCC4)CC3)c(C)o2)cc1C,10µM*,i,-1%,i,1%,-10%
Cc1cc(C)n2nc(SCC(=O)N3CCN(c4ccccc4)CC3)nc2n1,-3%,i,-2%,12µM*,9%,10%
O=C(COc1ccc(F)cc1Cl)Nc1cccc(S(=O)(=O)N2CCCCCC2)c1,18%,.,-6%,.,-6%,-11%
Cc1ccc2ccc3cccnc3c2n1,?,12µM*,12%,?,-19%,-5%
C(=C\c1ccccc1)/CSc1nnc(-c2ccncc2)n1Cc1ccco1,3%,i,2%,i,-1%,0%
SMILES,SW480 rerep,KB-3-1 tox,MCF10A rereplic,KB-V1 MDR tox,HT1080 IDH1KD tx,HT1080NT lethal
CCOC(=O)c1c(C)[nH]c(C)c1C(=O)CSc1nc2ccccc2n1CC,-3%,i,2%,i,-9%,-6%
CCOc1ccc(C(=O)NC(=S)Nc2cccc(NC(=O)c3ccco3)c2)cc1[N+](=O)[O-],16%,18µM*,?,?,-2%,-13%
CCCn1c(Nc2nc3ccccc3n2C)nc2ccccc21,?,?,?,?,16µM*,13µM*
Cc1c(C)n2c(SCC(=O)Nc3cccc4ccccc34)nnc2[nH]c1=O,23µM*,i,16%,i,2%,-4%
CCc1cccc(NC(=O)CN(c2ccc(C)cc2)S(=O)(=O)c2c(C)noc2C)c1,-37%,i,12µM*,?,-8%,-21%
Cc1cccc(NC(=O)C(NS(=O)(=O)c2cccc3nsnc23)c2ccccc2)c1C (stereo not given),.,i,.,i,.,.
CCC(c1nnnn1-c1c(C)cccc1C)N1CCN(c2ccc(C(F)(F)F)cc2[N+](=O)[O-])CC1 (stereo not given),.,i,.,i,-10%,29µM*
O=C(C1CCCCC1)N1C[C@@H](O)[C@H](n2cc(-c3ccc(F)cc3)nn2)C[C@@H]1c1ccccc1,.,18µM*,.,i,?,?
COc1cc(NC(=O)c2ccc(-n3cnc4cccnc43)cc2)cc(OC)c1,.,?,.,i,.,.
Cc1ccc(-c2c(C)n3c4c(=O)n(C)c(=O)n(C)c4nc3n2CCO)cc1,.,2.1µM*,.,i,.,.
COc1cc(S(=O)(=O)N2CCOCC2)ccc1N,-9%,i,-3%,i,1%,0%
COc1cccc(CNC(=O)c2cnc(N3CCCCC3)c3ccccc23)c1,.,i,.,i,.,.
CC(C)N=C(NC#N)SCc1ccccc1F,-1%,i,-18%,?,-1%,-3%
COCCNC(=O)/C(C#N)=C/c1cc(Br)c(O)c(OC)c1,3%,i,-4%,i,3%,2%
CN1C(=O)CSc2ccc(NC(=O)N3CCN(c4ccccn4)CC3)cc21,-6%,i,-39%,18µM*,4%,4%
Cc1cc(C)c2c(=N)c3ccccc3n(CCCCCCCCn3c4ccccc4c(=N)c4c(C)cc(C)nc43)c2n1,23µM*,?,?,i,?,-28%
CN1CCN(c2nc(-c3cccnc3)nc3ccccc23)CC1,?,i,26%,i,?,?
COc1ccc(-c2cc(-c3cc(OC)ccc3O)[nH]n2)cc1,11%,i,?,?,?,?
CC(C)=CCC/C(C)=C/CNC(=O)C[C@H]1C[C@H](C(=O)N2CCOCC2)[C@@]2(CCC3CCCC3)c3[nH]c4cc(CCC(=O)N(C)C)ccc4c3CCN2C1=O,?,i,15µM*,i,0%,-3%
Cc1ccc(C)c(NC(=O)Cn2cc(C(=O)c3cccs3)c3ccccc32)c1,.,i,.,i,.,.

# Assay outcomes as filed in PubChem BioAssay.
